The values that follow come from PubChem BioAssay (NCI).

Experiment in all cases: NCI-60 one-dose screen, 48 h (100 = growth as untreated, 0 = no growth, -100 = all killed)
Holding throughout (conditions): 10 µM unless noted

Assay [1] relates to HCT-15 colon.
The subject of assay [2] is HT29 colon.
The test system of assay [3] is SNB-75 CNS.
Assay [4] relates to SNB-19 CNS.
For assay [5], the system named is U251 CNS.
Assay [6] concerns PC-3 prostate.
The test system of assay [7] is SK-MEL-5 melanoma.
The test system of assay [8] is UACC-62 melanoma.
For assay [9], the system named is LOX IMVI melanoma.
For assay [10], the system named is SK-MEL-28 melanoma.
Assay [11] has as its system SK-MEL-2 melanoma.
Assay [12] has as its system EKVX NSCLC.
For assay [13], the system named is SN12C renal.
The subject of assay [14] is UO-31 renal.
The test system of assay [15] is TK-10 renal.
The test system of assay [16] is ACHN renal.
The test system of assay [17] is CAKI-1 renal.
Assay [18] relates to A498 renal.
Assay [19] deals with CCRF-CEM leukemia.
In assay [20] the test system is MOLT-4 leukemia.

This is part of a sample that, as a whole, favours compounds with a hit. Of some 83,000 tested, about 20% had one in any assay.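 A percent growth of 40 corresponds to 60% growth inhibition; 0 means no net growth; -100 means all cells died. Active threshold: below 10.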 Values without a mark were called inactive. Activity calls are given as the source filed them.

As for `COCCn1cc(-c2nc(-c3cn(CCOC)c4ncccc34)cs2)c2cc(F)ccc21`, the growth in assay [1] was 17.8%; in assay [2], 57.6%; in assay [3], 77.4%; in [4], 90.4%; in assay [5] it was 69.8%; in assay [6] it was 39.2%. Also, the growth was 14.4% in [7]; 61.8% in assay [8]; 64.3% in assay [9]; 91% in assay [10]; 73.8% in assay [11]; 23.2% in assay [12]. Also, the growth in assay [13] is 82.3%; in assay [14], 68.3%; in [15], 28.2%; in assay [16], 76.7%; in assay [17] it was 86.4%; in [18] it was 73.3%. In addition, the growth in [19] was 72.5%; in assay [20], 68.9%.
In the case of `COC(=O)[C@@]12CC=C(C)[C@]3(C[C@H](c4ccoc4)OC3=O)[C@H]1C=C[C@@H](O)[C@@]2(O)C(=O)OC`, the growth in assay [1] is 108%; in assay [2], 84.7%; in assay [3] it was 88.9%; in [4], 105%; in assay [5], 97.9%; in assay [6] it was 95.6%. Also, the growth in assay [7] was 107%; in assay [8], 92.8%; in [9], 97.5%; in assay [10] it was 105%; in assay [11], 84.6%; in assay [12], 94.7%. The growth in assay [13] is 104%; in assay [14] it was 82.7%; in assay [15], 80.3%; in assay [16] it was 105%; in [17] it was 85.1%; in assay [18] it was 109%. Besides, the growth in assay [19] was 111%; in assay [20], 106%.
For `Nc1[nH]nc2nc(-c3ccccc3)n3c4ccccc4nc3c12`, the growth in assay [1] is 101%; in assay [2], 104%; in assay [3], 87.7%; in [4], 106%; in assay [5], 102%; in assay [6], 95.2%. For the same molecule, the growth in assay [7] was 92.8%; in assay [8], 88.7%; in [9] it was 99.7%; in [10] it was 117%; in [11] it was 98.8%; in assay [12], 78%. Also, the growth is 104% in assay [13]; 83.2% in [14]; 110% in assay [15]; 89% in assay [16]; 83.1% in [17]; 89.2% in [18]. The growth is 102% in assay [19] and 97.9% in [20].
Turning to `C/C(=C(\c1ccc(OCCN2CCCCCC2)cc1)c1ccc(OC(=O)c2ccccc2)cc1)c1ccc(Cl)cc1`, the growth was 7.21% (active) in assay [1]; 1.67% (active) in [2]; 73.7% in [3]; 57.9% in [4]; 29.8% in assay [5]; 33.8% in [6]. For the same molecule, the growth was 55.6% in assay [7]; 28.4% in assay [8]; -38.9% (active) in assay [9]; 51.7% in [10]; 63% in [11]; 68.6% in assay [12]. Also, the growth in [13] is 47.1%; in assay [14], 26.7%; in assay [15], 70.4%; in assay [16] it was 77.1%; in assay [17] it was 49.5%; in assay [18], 86.9%. The growth in assay [19] is 16%; in assay [20] it was 8.86% (active).
As for `O=C(NN1C(=O)CSC1c1cccc([N+](=O)[O-])c1)c1ccc(NC(=O)c2ccccn2)cc1` (stereo not given), the growth in assay [1] is 92.3%; in assay [2], 105%; in assay [3], 98.9%; in [4], 97.8%; in [5], 106%; in assay [6], 107%. The growth was 102% in assay [7]; 96% in [8]; 94.9% in [9]; 99.3% in [10]; 102% in assay [11]; 97.7% in assay [12]. Moreover, the growth was 96.9% in assay [13]; 94.5% in [14]; 97% in assay [15]; 103% in assay [16]; 98.7% in assay [17]; 97.5% in assay [18]. Moreover, the growth in assay [19] is 110%; in [20], 69.7%.
In the case of `O=C(c1c[nH]c2ccccc12)c1n[nH]c(=S)n1-c1ccc([N+](=O)[O-])cc1`, the growth in assay [1] is 64.7%; in assay [2], 98.6%; in [3], 95.4%; in [4], 116%; in assay [5], 105%; in [6], 83.9%. The growth was 88.3% in assay [7]; 93.1% in assay [8]; 100% in assay [9]; 107% in assay [10]; 86.4% in assay [11]; 94.6% in assay [12]. Further, the growth in assay [13] was 92.8%; in [14], 75.2%; in [15], 117%; in [16] it was 96.1%; in [17], 85.4%; in assay [18], 87.9%. For the same molecule, the growth in [19] is 85.1%; in [20] it was 86%.
In the case of `CN1CCN(Cc2ccc(NC(=O)c3cncc(C#Cc4cnc(N)cc4C#N)c3)cc2C(F)(F)F)CC1`, the growth in assay [1] is 15.4%; in assay [2], 5.78% (active); in assay [3], 33.2%; in assay [4], 39.1%; in assay [5] it was 20.1%; in assay [6], 11.7%. Also, the growth in assay [7] is 9.34% (active); in assay [8] it was -12.9% (active); in assay [9], -84.6% (active); in [10] it was 0.973% (active); in assay [11], -65.9% (active); in [12], 34.3%. Also, the growth was 13.5% in [13]; 1.25% (active) in assay [14]; 19.4% in assay [15]; 10.3% in [16]; -9.35% (active) in assay [17]; -8.99% (active) in assay [18]. For the same molecule, the growth in assay [19] is 6.94% (active); in assay [20], 4.83% (active).
